A selection: hits, their analogues and other compounds. The true share with any hit is near 2.5%.
Anesthetic bind: candidate novel general anesthetic via apoferritin binding; 0.074% of 350,000 active; Potency, µM (top dose mostly 77.5 µM), for inactives: top-dose activity change, negative = displacement, actives largely listed as inhibitors; apoferritin/1-aminoanthracene competitive binding, fluorescence; P02791; also: potency is read from the fitted curve at half-maximal effect; % is scaled to controls: 0 for no effect and ±100 for the full control effect; nearly all actives have a fitted effect of over 20% in size
Target sequence (P02791 2-175 limits assumed): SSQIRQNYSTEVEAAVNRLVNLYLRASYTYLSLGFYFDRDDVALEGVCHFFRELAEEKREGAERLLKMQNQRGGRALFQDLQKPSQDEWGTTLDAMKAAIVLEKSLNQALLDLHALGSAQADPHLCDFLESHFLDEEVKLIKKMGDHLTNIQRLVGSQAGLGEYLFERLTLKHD
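Read-out: endpoint 1-AMA fluorescence, excitation 380 nm and emission 535 nm, after compounds sit 10 min at room temperature with 10 uM horse-spleen apoferritin in 50% saturated 1-AMA/PBS. Values come from four-parameter Hill fits.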
Mito fusion yeast: mitochondrial division inhibition or fusion activation | S. cerevisiae fusion-defective mutant growth rescue, CellTiterGlo 48 h | Potency, µM (series often up to 46.1 µM), without a hit: at the top dose growth rescue (activation), actives largely listed as activators | 0.23% of 320,000 active | AID 485298; also: potency is read from the fitted curve at half-maximal effect; % of control where 0% means no effect; nearly all actives have a fitted effect of over 45% in size
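S. cerevisiae fusion-defective temperature-sensitive mutants (e.g. fzo1-1, mgm1-5) grown 48 h at 37C in YPEG (ethanol/glycerol non-fermentable) medium with 23 nl compound per well; growth rescue read as CellTiterGlo luminescence.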
TDP43 rescue: inhibitors of TDP-43 toxicity in yeast | Potency, µM (highest dose often 46.1 µM), for the others: top-dose growth rescue (activation), most hits filed as activators | TDP-43 expressing yeast growth rescue, BacTiter-Glo, 24 h | 1.8% of 410,000 active | AID 652104; also: potency is read from the fitted curve at half-maximal effect; % of control where 0% means no effect; nearly all actives have a fitted effect of over 50% in size
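Yeast expressing TDP-43 (pregrown in raffinose, seeded at OD600=0.02 in galactose medium) exposed to compounds 24 hr at 30 deg C. Growth read by BacTiter-Glo luminescence; rescue of toxicity appears as increased signal.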
pAkt inh: Akt phosphorylation inhibition. Neuro2A IGF-stimulated pAkt S473 HTRF, 20 min; hits give low values. activity change, % for hits at 50 µM. 0.32% of 360,000 active. AID 651550; in the data active = activity change below about -80%; inconclusive = mostly about -51% to -80%; also: % is scaled to controls: 0 for no effect and ±100 for the full control effect
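Single-point screen (50 µM final compound) in Neuro2A cells stimulated 20 min with 6 nM IGF at 37 deg C. After lysis, Ser473-phosphorylated Akt read by HTRF (ex 330 nm, em 615/665 nm) as the 665/615 ratio.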
aSyn yeast inh: alpha-synuclein toxicity inhibition in yeast; Potency, µM (highest dose often 46.1 µM), without a hit: top-dose growth rescue (activation), actives largely listed as activators; Yeast expressing alpha-synuclein, growth rescue, BacTiter-Glo, 24 h; 0.14% of 370,000 active; AID 652106; also: potency is read from the fitted curve at half-maximal effect; % of control where 0% means no effect; nearly all actives have a fitted effect of over 65% in size
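Rescue of yeast growth: cells expressing toxic alpha-synuclein, induced in galactose at OD600 0.02, incubated with compound 24 h at 30 C. ATP luminescence quantified growth; inhibitors of toxicity appear as activators.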
CCT chaperon mod: changes cytosolic chaperonin activity. purified chaperonin ATPase assay, HTRF ADP detection, 30 min. activity change, % (test concentration not listed), hits read low. 0.3% of 360,000 active. AID 651819; in the data active = activity change below about -30%; also: % is scaled to controls: 0 for no effect and ±100 for the full control effect
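Nucleotide hydrolysis assay: TRiC at 20–40 nM final (set by batch activity) with 10 uM ATP, 30 min at 37 °C, in presence of 76 uM compound. Detection by competitive ADP HTRF, 30 min ambient.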
An asterisk follows results filed as active; i = inactive; ? = inconclusive; · = no result shown; ! = repeats disagree; [ ] = remark or other dose. Unless noted, calls follow the shape of the dose curve; as a rule, active = well fitted curve in the direction sought with a large enough effect; inconclusive = small, poorly fitted or top-dose-only effect, or another doubt; inactive = no such curve, though single readings can be large; an effect the other way counts as inactive or inconclusive.

SMILES	Anesthetic bind	Mito fusion yeast	TDP43 rescue	pAkt inh	aSyn yeast inh	CCT chaperon mod
CNC(=O)c1ccc2nc(-c3ccco3)c(-c3ccco3)nc2c1	·	·	·	·	-3%	·
COC(=O)c1ccccc1NC(=O)CCC(=O)N1CC(C)Oc2ccc(C)cc21 (stereo not drawn)	-11%	1%	18µM*	i	3%	0
Cc1ccc(C)c(N2CCN(C(=O)C3CCCN(c4ncnc5c4nc4n5CCCCC4)C3)CC2)c1 (stereo not drawn)	2%	?	25µM*	i	2%	-2
O=C(O)c1ccc(Nc2nc(-c3ccccc3)cs2)cc1	1%	1%	1%	i	13%	0
C=C1C(=O)[C@]23C[C@H]1CC[C@H]2[C@]1(C)[C@@H](OC(C)=O)CC[C@@](C)(C(=O)OC)[C@H]1C[C@@H]3OC(C)=O	·	·	18µM*	i	17%	0
Cc1ccc(N=Nc2ccc(O)c3ncccc23)cc1C	-6%	0%	28µM*	i	?	-3
Cc1ccc(S(=O)(=O)N2CCN(c3nc(-n4cccn4)nc4ccccc34)CC2)cc1	·	·	·	·	6%	·
Cc1nc(-c2ccc(F)cc2)sc1CCNC(=O)c1ccccc1	-7%	·	18µM*	·	·	·
O=C(NC1CCCCC1)NC1CCN(CC(=O)N2CCOCC2)CC1	-7%	-1%	2%	-107%*	-5%	-2
O=[N+]([O-])c1ccc(-c2c(-c3ccccc3)ncc3ccc(F)cc23)cc1	·	?	18µM*	i	-24%	0
O=C(c1c[nH]c(C(=O)C(Cl)(Cl)Cl)c1)c1ccccc1F	4%	2%	10µM*	i	-3%	-3
COc1ccc2nc(Nc3nc(CSc4nnnn4-c4ccccc4)cc(=O)[nH]3)nc(C)c2c1	-12%	3%	-4%	-120%*	-10%	-7
O=C(NCC12CC3CC(CC(C3)C1)C2)c1nc2ncccn2n1	-17%	6%	19%	-119%*	-5%	-2
Cc1ccc(-c2csc(NC(=O)C3CC(=O)N(c4ccc5c(c4)OCCO5)C3)n2)o1 (stereo not drawn)	·	·	·	·	10%	·
Cc1ccc(C)c(CNC(=O)CN2C(=O)CSc3ccc(S(=O)(=O)N(C)C)cc32)c1	0%	·	17%	·	·	·
CC(C)Oc1ccc(CNC(=O)CCCn2c(=O)c3cccn3c3cccnc32)cc1	-7%	·	2%	·	·	·
CC(=O)OC1C=C[C@@H](OC(C)=O)C1 (stereo partly drawn)	-5%	·	·	·	·	·
COc1ccc(S(=O)(=O)c2c(Nc3cccc(C)c3C)sc(C(=O)c3ccccc3)c2N)cc1	75%	·	22%	·	·	·
Cc1noc(C)c1C(=O)Nc1ccccc1N1CCOCC1	·	2%	18%	i	-3%	-30*
COC(=O)c1ccccc1NC(=O)CCC(=O)N1CC(C)Sc2ccccc21 (stereo not drawn)	-9%	·	18µM*	·	·	·
CC(C)(C)n1ncc2c(=O)n(CC(=O)c3ccccc3)cnc21	-7%	6%	?	-115%*	16%	-1
CC(=O)Nc1c2c3c(cccc3n(C)c1=O)C(=O)c1ccccc1-2	-6%	5%	-23%	-113%*	-3%	-1
CCCCCCCCNc1ccc(/C=C/c2ccnc3ccccc23)cc1	·	·	·	·	-61%	·
N/C(Cc1ccc(Cl)cc1Cl)=N\OC(=O)c1ccccc1	-13%	-40%	?	i	-75%	1
CN(C)c1ccc(N/C=C/C(=O)C(C)(C)C)cc1	?	-5%	6%	-114%*	2%	-3
SMILES	Anesthetic bind	Mito fusion yeast	TDP43 rescue	pAkt inh	aSyn yeast inh	CCT chaperon mod
Cc1ccc(-c2onc(C)c2C)cc1S(=O)(=O)NCc1cccs1	28%	·	16µM*	·	·	·
CC(OC(=O)CN(C)S(=O)(=O)c1ccc(Cl)cc1)C(=O)Nc1ncc(Cl)cc1Cl (stereo not drawn)	-17%	3%	-15%	i	2%	-1
COc1ccc(-c2nc(N3CCN(S(=O)(=O)c4ccc(F)cc4)CC3)c3ccccc3n2)cc1	·	·	·	·	-4%	·
NC(=S)NN=C(c1ccccc1)c1ccccc1	0%	-9%	13µM*	i	-22%	-2
COc1ccc(C(=O)n2nc(C)cc2Nc2ccccc2)cc1	?	7%	35µM*	i	-18%	1
Cc1cc(NC(=O)c2ccc(Br)cc2)nc(C)n1	-10%	-1%	16µM*	i	-2%	0
CSc1nc(C)cc(C)c1S(=O)(=O)c1ccccc1C	2%	3%	11µM*	i	0%	-1
CCSc1nnc(NC(=O)c2ccc(Br)s2)s1	-3%	8%	-18%	-81%*	-6%	-4
COc1ccc2c(c1)OC1(O)COc3cc(OC)c(OC)cc3C1=C2 (stereo not drawn)	64%	·	·	·	·	·
COc1cccc(CNS(=O)(=O)c2cc3[nH]c(=O)c(=O)[nH]c3cc2C)c1	-5%	·	20%	·	·	·
CCc1nnc(NC(=O)c2nc(SCc3cccc(C)c3)ncc2Cl)s1	?	·	14%	·	·	·
COc1cccc(NC(=O)CC2C(=O)OCCN2Cc2ccccc2)c1 (stereo not drawn)	16%	·	?	·	·	·
CC(=O)c1ccc(-c2cnc3c(NC=O)cc(-c4ccccc4Oc4ccccc4)cn23)cc1	·	·	?	i	11%	-4
O=C(O)/C=C/c1cnn(-c2ccccc2)c1	-4%	-1%	35µM*	i	0%	2
O=C(CCCCCN1C(=O)[C@@H]2Cc3ccccc3CN2C1=O)Nc1cccc(F)c1	-7%	13µM*	-2%	i	8%	-1
CC(=O)c1ccc(NC(=O)CCc2c(C)nn(-c3ccc4nnc(C)n4n3)c2C)cc1	-7%	·	21%	·	·	·
COc1cc(/C=C/C(=O)OCC(=O)Nc2ccc(NC(C)=O)cc2)cc(S(=O)(=O)N2CCc3ccccc32)c1OC	-12%	2%	·	i	7%	-45*
Cc1ccc(NC(=O)Cn2c(=O)n(CCC(=O)NCc3ccccc3Cl)c(=O)c3ccccc32)cc1	?	·	-8%	·	·	·
Nc1c(-c2ccc(Cl)cc2)cnn1-c1cccc(C(F)(F)F)c1	-13%	-1%	4%	-113%*	-8%	1
O=C(NCCc1csc(-c2ccc(F)cc2)n1)c1c(F)cccc1Cl	47%	·	13µM*	·	·	·
CCc1ccc(-c2nnn(CCC#N)n2)cc1	-9%	-2%	0%	i	4%	-1
c1ccc(-c2noc(CSc3nnnn3C3CCCCC3)n2)cc1	-18%	-2%	13µM*	i	3%	0
COc1ccc(N2CCN(c3nc4c(c(=O)n(C)c(=O)n4C)n3Cc3ccccc3)CC2)cc1	-21%	?	14%	i	15%	2
